Assay [1] has as its target Albumin (Bos taurus) (UniProt P02769). In words: compounds binding labelled BSA control protein – biochemical, small-molecule microarray, Alexa647 label, 635/667 nm fluorescence, artefact control for SMM control protein annotation, profiling panel (AID 1118).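 Note: score merges 667 nm emission intensity and signal-to-noise per printed compound spot.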 To be noted: BSA-A647 binding, fluorescence 635 nm, higher = more signal.
Assay [2] is described as follows: probe aXIP binding to arrayed compounds – biochemical, NeuroSMM set, 635/667 nm fluorescence, primary screen (AID 1119).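 Note: probe is the protein aXip251-270 applied at 1 µg/mL to compound-printed slides; binding of probe to printed compounds measured as 667 nm fluorescence plus signal to noise.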 To be noted: small-molecule microarray, higher = more signal, called active from +8 up or from −8 down.
A short description of assay [3]: probe aNOTCH3 binding on compound microarray – biochemical, small-molecule microarray, 635/667 nm fluorescence, primary screen (AID 1120).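 Note: probe is a biotin-tagged antibody raised against NOTCH3 rather than NOTCH3 protein; score merges spot fluorescence near 667 nm with spot signal to noise.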 To be noted: higher = more signal.
A short description of assay [4]: probe aNOTCH2 binding on compound microarray – biochemical, small-molecule microarray, 635/667 nm fluorescence, primary screen (AID 1121).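 Note: score merges feature fluorescence read at 667 nm with its signal to noise.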 To be noted: higher = more signal.
Assay [5] deals with Carbonic anhydrase 2 (Homo sapiens) (UniProt P00918). As to the kind of experiment: compounds binding carbonic anhydrase 2 – biochemical, small-molecule microarray, Alexa647-labelled CAII, profiling panel (AID 1122). The following applies: CAII-A647 binding fluorescence, higher = more signal.
Assay [6] is described as follows: COS7 lysate on small-molecule microarray, probe aHis, 635 nm (AID 1123).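 Note: z-score combines 667nm fluorescence intensity with signal-to-noise per printed compound spot.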 To be noted: COS7 cell lysate, fluorescence, higher = more signal.
The nature of assay [7]: probe aLAP1 signal on lysate-treated microarray – cell lysate, small-molecule microarray, COS7 lysate, primary screen (AID 1124).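 Note: lysate comes from COS7 cells expressing LAP1 and is applied at 0.3 µg/mL; score merges spot fluorescence near 667 nm with signal-to-noise over triplicate slides.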 The following applies: probe aLAP1, fluorescence, higher = more signal.
Assay [8] deals with Sam68 (KHDRBS1). In words: compounds binding KHDRBS1 protein – biochemical, small-molecule microarray, 635 nm fluorescence, primary screen (AID 1125).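 Note: score merges 667 nm channel intensity with signal to noise over triplicate slides.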 To be noted: higher = more signal.
Assay [9] deals with Chordin-like protein 2 (CHRDL2). As to the kind of experiment: compounds binding chordin-like 2 – biochemical, small-molecule microarray, 635 nm fluorescence, primary screen (AID 1126).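 Note: printed compound slides probed with Chrdl2 protein at 4 µg/mL for 1 h at 4 C; score merges 667 nm emission intensity with signal to noise over three replicate slides.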 To be noted: fluorescence 635 nm, higher = more signal.
For assay [10], the target named is Concanavalin-A (Canavalia ensiformis) (UniProt P02866). As to the kind of experiment: compounds binding concanavalin A lectin – biochemical, small-molecule microarray, Alexa647 label, 635 nm, artefact control for SMM control protein annotation, primary screen (AID 1127).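 Note: z combines 667 nm emission intensity with signal-to-noise across three replicate slides.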 The following applies: ConA-A647 binding fluorescence, higher = more signal.

The structures appear in SMILES notation. Activity calls are given as the source filed them.

Sequence of Albumin (Bos taurus) (P02769 whole entry, looked up): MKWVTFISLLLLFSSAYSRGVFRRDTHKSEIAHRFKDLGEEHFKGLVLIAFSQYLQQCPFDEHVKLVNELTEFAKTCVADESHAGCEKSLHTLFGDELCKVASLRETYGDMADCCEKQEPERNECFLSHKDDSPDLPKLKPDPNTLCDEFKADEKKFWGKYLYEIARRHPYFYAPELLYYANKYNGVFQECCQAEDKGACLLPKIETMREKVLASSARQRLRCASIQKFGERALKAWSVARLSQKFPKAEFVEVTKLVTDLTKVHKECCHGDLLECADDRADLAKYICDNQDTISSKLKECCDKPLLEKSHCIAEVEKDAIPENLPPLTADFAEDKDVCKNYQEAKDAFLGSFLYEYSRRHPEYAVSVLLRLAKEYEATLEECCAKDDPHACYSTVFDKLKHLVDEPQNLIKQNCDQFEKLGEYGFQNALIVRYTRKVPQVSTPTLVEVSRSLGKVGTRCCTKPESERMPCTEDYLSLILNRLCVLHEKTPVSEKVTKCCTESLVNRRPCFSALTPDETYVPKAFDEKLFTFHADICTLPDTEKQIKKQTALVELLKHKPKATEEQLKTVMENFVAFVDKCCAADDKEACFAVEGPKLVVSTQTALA
Sequence of Concanavalin-A (Canavalia ensiformis) (P02866 whole entry, looked up): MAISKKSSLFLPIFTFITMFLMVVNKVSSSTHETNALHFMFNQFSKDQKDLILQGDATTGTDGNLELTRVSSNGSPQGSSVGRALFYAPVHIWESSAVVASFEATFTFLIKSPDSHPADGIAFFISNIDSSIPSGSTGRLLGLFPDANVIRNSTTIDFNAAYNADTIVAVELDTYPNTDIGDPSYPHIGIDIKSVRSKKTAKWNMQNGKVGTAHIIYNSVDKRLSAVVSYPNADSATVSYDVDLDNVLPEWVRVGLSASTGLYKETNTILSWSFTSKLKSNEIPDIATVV

Turning to `CCOC(=O)[C@H](CC(C)C)NC(=O)CCC1CC(OC(=O)NCc2cccc3ccccc23)CC2(CCCC(COC(=O)NCCc3ccc(Cl)cc3)O2)O1` (stereo not given in full), the composite z-score is 0.332 in assay [1]; 0.0203 in assay [3]; -0.164 in [4]; 0.151 in assay [5]; 0.416 in assay [6]; -0.175 in assay [7]. Moreover, the composite z-score in assay [8] amounted to 0.456; in [9], 0.439; in assay [10], 0.0711. Besides, the composite Z-score in assay [2] was -0.536 (inactive).

`CC(C)CCN1CCc2nc(COc3ccccc3)c3c(c2C1)CO[C@@H](C)C3`: the composite z-score in assay [1] is 0.536; in assay [3], -0.0343; in [4], -0.0797; in assay [5] it was 0.319; in [6] it was 0.965; in [7], 0.378. In addition, the composite z-score worked out at 0.0676 in assay [8], 0.119 in assay [9] and 0.432 in assay [10]. In assay [2], the composite Z-score was 0.354 (inactive).

In the case of `CCN1C(=O)[C@H]2[C@H]3[C@H](O)[C@H](O)CC(=NNC(=O)OCc4ccc(OC)cc4)[C@@H]3CC[C@H]2C1=O`, the composite z-score in [1] is -0.254; in assay [3] it was 0.0945; in [4], -0.0894; in [5], -0.403; in [6], -0.42; in [7], 0.106. In addition, the composite z-score in [8] was -0.362; in assay [9], 0.0319; in [10], -0.205. In assay [2], the composite Z-score is 0.0958 (inactive).

As for `CCc1cc2c(nc1CC)CCN(CCC(C)=NO[C@H](C)c1cn([C@@H]3COC[C@H]3O)nn1)C2`, the composite z-score is -0.559 in [1]; -0.005 in [3]; -0.0554 in [4]; 0.202 in assay [5]; -0.394 in assay [6]; 0.111 in assay [7]. Moreover, the composite z-score in assay [8] is 0.325; in assay [9] it was 0.61; in assay [10], -0.178. For the same molecule, the composite Z-score in [2] was 0.577 (inactive).

In the case of `CCOC(=O)[C@H](CC(C)C)NC(=O)CCC1CC(OC(=O)NCc2ccc3c(c2)OCO3)CC2(CCCC(COC(=O)NCCCN3CCCC3=O)O2)O1` (stereo not given in full), the composite z-score in assay [1] is -0.0359; in assay [3], 0.0196; in [4], -0.108; in assay [5] it was 0.0039; in assay [6] it was 0.659; in assay [7], 0.178. In addition, the composite z-score in assay [8] is 1.33; in assay [9] it was 0.325; in [10], 1.08. For the same molecule, the composite Z-score in [2] was -0.0273 (inactive).

Take `Cc1ccc(S(=O)(=O)N[C@H]2COC(=O)CC=C[C@H](C)[C@@H](NS(=O)(=O)c3ccc(C)cc3)COC(=O)CC=C[C@@H]2C)cc1`: the composite z-score in assay [1] was -0.109; in assay [3], 0.0282; in [4], -0.14; in [5], -0.0386; in assay [6] it was -0.364; in [7] it was -0.242. The composite z-score in assay [8] came to 0.0236; in [9], 0.477; in assay [10], 0.128. Also, the composite Z-score in assay [2] was -0.286 (inactive).

For `C#CCCCON=C1C[C@@H](O)[C@@H](O)[C@@H]2[C@@H]3C(=O)N(CC)C(=O)[C@@H]3CC[C@@H]12`, the composite z-score in assay [1] was -0.171; in assay [3], 0.0779; in [4], -0.108; in [5], 0.231; in [6], 0.248; in assay [7], -0.0523. Besides, the composite z-score in [8] was determined as 0.771; in assay [9] it was 0.687; in assay [10], 0.433. Further, in assay [2], the composite Z-score is -0.0844 (inactive).

Regarding `CCOC(=O)[C@H](Cc1ccccc1)NC(=O)OC1CC(CCC2CC(CC)=NO2)OC2(CCCC(COC(=O)NCCC(C)C)O2)C1` (stereo not given in full), the composite z-score in assay [1] was 0.459; in assay [3] it was -0.133; in [4], -0.179; in assay [5], 0.312; in assay [6], 0.86; in assay [7], -0.342. For the same molecule, the composite z-score in [8] came to 0.676; in [9], 0.139; in assay [10], 0.918. Also, the composite Z-score in assay [2] was 0.257 (inactive).

Regarding `CC(C)CON=C1C[C@@H](O)[C@@H](O)[C@@H]2[C@@H]3C(=O)N(c4cccc(Oc5ccccc5)c4)C(=O)[C@@H]3CC[C@@H]12`, the composite z-score in assay [1] was 0.621; in assay [3] it was -0.0377; in assay [4] it was -0.121; in assay [5] it was 0.418; in assay [6] it was 1.04; in assay [7] it was 0.118. The composite z-score amounted to 1.17 in assay [8], 0.232 in assay [9] and 1.13 in assay [10]. In addition, the composite Z-score in assay [2] was 0.0388 (inactive).

As to `CCc1cc2c(nc1CC)CCN(CCC(C)=NOC[C@H]1O[C@H](c3ccccc3)C=C[C@@H]1Oc1ccc(OC)cc1)C2`, the composite z-score in assay [1] was 0.184; in [3], -0.0311; in assay [4], -0.155; in assay [5], 0.787; in assay [6] it was 0.552; in assay [7], 0.056. The composite z-score in [8] is 0.292; in assay [9], -0.0913; in assay [10], 0.208. Further, in [2], the composite Z-score was -0.0263 (inactive).

Take `CCN1C(=O)[C@H]2[C@H]3[C@H](O)[C@H](O)CC(=NOC[C@H]4O[C@H](c5ccccc5)C=C[C@@H]4Oc4ccc(OC)cc4)[C@@H]3CC[C@H]2C1=O`: the composite z-score is 0.741 in assay [1]; 0.0311 in assay [3]; -0.0274 in [4]; 0.353 in assay [5]; 0.383 in assay [6]; 0.106 in assay [7]. Also, the composite z-score in assay [8] is 1.16; in [9], 0.514; in [10], 0.817. In addition, the composite Z-score in assay [2] is 0.246 (inactive).

Turning to `CCOC(=O)C1=NO[C@]2(C=C(Br)C3(OCCCO3)[C@H]3O[C@H]32)C1`, the composite z-score is 0.653 in assay [1]; -0.239 in assay [3]; -0.0907 in [4]; 0.114 in assay [5]; -0.263 in assay [6]; -0.157 in [7]. The composite z-score in assay [8] is -0.638; in assay [9], -0.31; in [10] it was -0.586. For the same molecule, the composite Z-score in assay [2] was -0.455 (inactive).

Regarding `COC(=O)C1=C(C)N(Cc2ccccc2)[C@]23O[C@](C(=O)OC)(C(=O)N2[C@@H]1c1ccccc1)C(C(=O)OC)=C3C(=O)OC`, the composite z-score in assay [1] was 0.387; in assay [3], 0.201; in assay [4], -0.0439; in assay [5], 0.489; in [6], 0.421; in assay [7] it was -0.624. The composite z-score in [8] worked out at 0.988; in [9], 0.503; in [10], 1.18. In assay [2], the composite Z-score is -0.177 (inactive).
